A short description of assay [1]: ATG_TAL_CIS: Attagene CIS-FACTORIAL HepG2 Assay for human TAL Basal Promoter (AID 2282966; active = hit-call score of the fitted dose curve at least 0.9, where 1 is the maximum; inactive = score below 0.9;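 note: background control endpoint measuring basal TAL promoter reporter mRNA not a specific factor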). Conditions: HepG2 Attagene cis-factorial TAL promoter reporter; actives raise or lower the signal. The method in brief: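 Background-control endpoint: basal TAL promoter reporter transcripts in transiently transfected HepG2, measured 24 h after dosing. Read-out by RT-PCR with fluorescent primer extension and capillary electrophoresis; gain or loss of signal fitted relative to DMSO.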

Assay [2] in a line: ATG_VDRE_CIS: Attagene CIS-FACTORIAL HepG2 Assay for human Vitamin D Receptor Element (VDRE) (AID 2282968; active = hit-call score of the fitted dose curve at least 0.9, where 1 is the maximum; inactive = score below 0.9). The note with it: HepG2 VDRE cis-reporter transcription, actives raise or lower the signal. The method in brief: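 Compounds were applied for 24 h to HepG2 cells transfected with promoter-regulated reporter units. Total RNA was reverse-transcribed, and reporter amplicons were fluorescently labelled and sized by capillary electrophoresis.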

The target of assay [3] is X-box-binding protein 1 (Homo sapiens) (UniProt P17861). The experiment in a line: ATG_Xbp1_CIS: Attagene CIS-FACTORIAL HepG2 Assay for human X-box Binding Protein 1 (XBP1) (AID 2282972; active = hit-call score of the fitted dose curve at least 0.9, where 1 is the maximum; inactive = score below 0.9). The note with it: HepG2 XBP1 cis-element reporter, Attagene multiplex; actives raise or lower the signal. A digest of the protocol: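 Human hepatoma HepG2, cis-element reporter system, 24 h treatment; mRNA quantified by RT-PCR/CE fluorescence; fit relative to DMSO.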

The nature of assay [4]: ATG_GAL4_TRANS: Attagene TRANS-FACTORIAL HepG2 Assay for GAL4 (Internal Marker) (AID 2282976). The note with it: HepG2 Attagene TRANS GAL4 internal marker reporter. A digest of the protocol: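 In transfected human HepG2 liver cells dosed 24 h, GAL4 reporter mRNA serves as a baseline marker. Detection by RT-PCR with fluorescent capillary electrophoresis, activity fitted upward relative to DMSO.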

For assay [5], the target named is Bile acid receptor (Homo sapiens) (UniProt Q96RI1). The assay is described as follows: ATG_FXR_TRANS: Attagene TRANS-FACTORIAL HepG2 Assay for Farnesoid X Receptor (FXR) (AID 2282979).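 Note: hits raise reporter mRNA above DMSO so AC50 marks FXR activation.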 The note with it: HepG2 Attagene TRANS FXR-GAL4 reporter transcription. The method in brief: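 Reporter transcripts from transfected HepG2 cells were measured 24 h after dosing, using RT-PCR with capillary electrophoresis of 6-FAM-labelled fragments. The read-out reflects activity of exogenous FXR-Gal4 chimera on GAL4-UAS units, with induction relative to DMSO.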

Assay [6] addresses Oxysterols receptor LXR-alpha (Homo sapiens) (UniProt Q13133). The assay is described as follows: ATG_LXRa_TRANS: Attagene TRANS-FACTORIAL HepG2 Assay for human Liver X Receptor alpha (LXRa) (AID 2282980). The note with it: HepG2 Attagene TRANS reporter, LXRa transactivation. The method in brief:
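Chemical-induced reporter mRNA measured by RT-PCR with fluorescent labelling and capillary electrophoresis after 24 h dosing of transiently transfected HepG2 cells expressing exogenous NR-Gal4 chimeras; increases scored against DMSO baseline.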

The target of assay [7] is Oxysterols receptor LXR-beta (Homo sapiens) (UniProt P55055). The experiment in a line: ATG_LXRb_TRANS: Attagene TRANS-FACTORIAL HepG2 Assay for human Liver X Receptor beta (LXRb) (AID 2282981). The note with it: HepG2 Attagene TRANS GAL4-LXRb reporter, mRNA. The method in brief:
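Multiplexed reporter assay, HepG2, 24 h dosing. Fluorescence of labelled RT-PCR products after capillary electrophoresis gives transcript level; positive fitting direction relative to DMSO.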

In assay [8] the target is Hepatocyte nuclear factor 4-alpha (Homo sapiens) (UniProt P41235). The assay is described as follows: ATG_HNF4a_TRANS: Attagene TRANS-FACTORIAL HepG2 Assay for human Hepatocyte Nuclear Factor 4 alpha (HNF4a) (AID 2282982). The note with it: HepG2 HNF4a transactivation reporter, mRNA readout. A digest of the protocol:
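Endpoint reflects transcriptional activation of a GAL4-UAS reporter by an HNF4a-GAL4 chimera in transfected HepG2 cells, 24 h post-dosing. Fluorescence from RT-PCR products separated by capillary electrophoresis; DMSO baseline.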

Assay [9] is described as follows: ATG_M_06_TRANS: Attagene TRANS-FACTORIAL HepG2 Assay for M06 Transcription Factor (Internal Marker) (AID 2282983). The note with it: HepG2 Attagene TRANS M06 internal marker reporter. The method in brief: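 Background-control reporter readout: after 24 h chemical exposure of transiently transfected HepG2 (GAL4-UAS reporter units), mRNA quantified by RT-PCR with fluorescent labeling and capillary electrophoresis. Gain-of-signal fitting against DMSO baseline.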

The target of assay [10] is Transcriptional activator Myb (Homo sapiens) (UniProt P10242). The experiment in a line: ATG_Myb_CIS: Attagene CIS-FACTORIAL HepG2 Assay for human Myeloblastosis (Myb) Proto-Oncogene Transcription Factor (AID 2282986; active = hit-call score of the fitted dose curve at least 0.9, where 1 is the maximum; inactive = score below 0.9). Conditions: HepG2 Attagene CIS-FACTORIAL Myb reporter transcription; actives raise or lower the signal. The method in brief: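 Reporter transcript levels, quantified by fluorescent RT-PCR and capillary electrophoresis, serve as the read-out. Transfected HepG2 cells carrying cis-promoter reporter units are dosed for 24 hours, and curves are fitted bidirectionally against DMSO controls.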

In assay [11] the target is Nuclear respiratory factor 1 (Homo sapiens) (UniProt Q16656). The experiment in a line: ATG_NRF1_CIS: Attagene CIS-FACTORIAL HepG2 Assay for human Nuclear Respiratory Factor 1 (NRF1) Orphan Gene (AID 2282987; active = hit-call score of the fitted dose curve at least 0.9, where 1 is the maximum; inactive = score below 0.9). Conditions: HepG2 NRF1 cis-element reporter, Attagene multiplex; actives raise or lower the signal. A digest of the protocol:
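Multiplexed cis-reporter assay, HepG2 cells, 24 h treatment. Total RNA → oligo(dT) RT → PCR with reporter-specific primers → 6-FAM primer extension → HpaI cut → CE. Bidirectional fit vs DMSO.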

Assay [12] deals with Steroid hormone receptor ERR1 (Homo sapiens) (UniProt P11474). The experiment in a line: ATG_ERRa_TRANS: Attagene TRANS-FACTORIAL HepG2 Assay for human Estrogen-Related Receptor alpha (ERRa) (AID 2282971). Conditions: HepG2 Attagene TRANS reporter, ERRa transactivation. A digest of the protocol: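 Reporter transcripts from ERRa-Gal4 chimera activity measured in transiently transfected human HepG2 cells 24 hours after dosing, using RT-PCR with 6-FAM primer extension, HpaI digestion and capillary electrophoresis; DMSO is baseline.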

Assay [13] in a line: ATG_M_32_TRANS: Attagene TRANS-FACTORIAL HepG2 Assay for M32 Transcription Factor (Internal Marker) (AID 2282984). The note with it: HepG2 Attagene TRANS M32 internal marker reporter. The method in brief: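 Internal-marker readout from a multiplexed transcription reporter panel. HepG2 cells were transfected with GAL4-UAS reporter units, treated 24 hours, and reporter transcript levels determined by fluorescence after RT-PCR and capillary separation.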

Assay [14] deals with Nuclear receptor subfamily 4 group A member 2 (Homo sapiens) (UniProt P43354). The experiment in a line: ATG_NURR1_TRANS: Attagene TRANS-FACTORIAL HepG2 Assay for human Nuclear Receptor Related Protein 1 (NURR1) (AID 2282985). Conditions: HepG2 Attagene TRANS reporter, mRNA readout. A digest of the protocol: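 Endpoint: reporter mRNA increase relative to DMSO. HepG2 cells transfected with reporter units, treated 24 h; RNA processed by RT-PCR, labelling, HpaI digestion and capillary electrophoresis.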

Assay [15] addresses Nuclear receptor subfamily 1 group I member 3 (Homo sapiens) (UniProt Q14994). The assay is described as follows: ATG_CAR_TRANS: Attagene TRANS-FACTORIAL HepG2 Assay for human Constitutive Androstane Receptor (CAR) (AID 2282969).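 Note: activators raise reporter mRNA above DMSO so AC50 marks induction.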 The note with it: HepG2 Attagene TRANS-FACTORIAL CAR reporter. A digest of the protocol: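 Transiently transfected HepG2, multiplex TRANS reporters (CAR-Gal4 chimera driving GAL4-UAS reporter). 24 h dosing. Readout: reporter transcript by RT-PCR + capillary electrophoresis, fluorescence intensity; positive direction vs DMSO.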

A short description of assay [16]: ATG_M_19_TRANS: Attagene TRANS-FACTORIAL HepG2 Assay for M19 Transcription Factor (Internal Marker) (AID 2282974). The note with it: HepG2 Attagene TRANS-FACTORIAL M19 internal marker reporter. The method in brief:
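Fluorescence of 6-FAM-labelled reporter cDNA fragments, separated by capillary electrophoresis, served as the readout. These derived from HepG2 cells carrying transfected GAL4-UAS reporter units after 24 h dosing, with DMSO as negative control.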

In assay [17] the target is Glucocorticoid receptor (Homo sapiens) (UniProt P04150). The experiment in a line: ATG_GR_TRANS: Attagene TRANS-FACTORIAL HepG2 Assay for human Glucocorticoid Receptor (GR) (AID 2282978).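 Note: activators score as hits since higher reporter transcript over DMSO is fitted.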 Conditions: HepG2 Attagene TRANS GR reporter, mRNA transcription. The method in brief:
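Fluorescent capillary-electrophoresis quantitation of reporter mRNA is the readout, taken 24 h after dosing human HepG2 cells carrying transiently transfected GAL4-UAS reporter units activated by chimeric NR-GAL4 fusions; activity scored as induction over DMSO.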

The target of assay [18] is Estrogen receptor (Homo sapiens) (UniProt P03372). The experiment in a line: ATG_ERa_TRANS: Attagene TRANS-FACTORIAL HepG2 Assay for human Estrogen Receptor alpha (ERa) (AID 2282970). Conditions: HepG2 Attagene TRANS ERa GAL4 reporter, mRNA. A digest of the protocol: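 Reporter transcripts were measured 24 h after dosing by RT-PCR with fluorescent primer extension and capillary electrophoresis. The system is transiently transfected HepG2 expressing exogenous NR-Gal4 chimeras driving GAL4-UAS reporters; DMSO is the baseline.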

Assay [19] is described as follows: ATG_TGFb_CIS: Attagene CIS-FACTORIAL HepG2 Assay for human Transforming Growth Factor (TGF) (AID 2282967; active = hit-call score of the fitted dose curve at least 0.9, where 1 is the maximum; inactive = score below 0.9). Conditions: HepG2 Attagene CIS TGFb reporter, mRNA transcription; actives raise or lower the signal. The method in brief:
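Multiplexed cis-reporter HepG2 system, 24 h treatment; mRNA induction read by fluorescence after RT-PCR and CE; DMSO negative control, bidirectional curve fitting.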

The source of these data is PubChem BioAssay (EPA / NIEHS).

The structures appear in SMILES notation. Results filed as inconclusive are left out. The source made the active and inactive calls. Rule for the calls, unless noted: active = hit-call score of the fitted dose curve at least 0.9, where 1 is the maximum; inconclusive = response in the unintended direction; inactive = score below 0.9.

Chain of Nuclear respiratory factor 1 (Homo sapiens) (Q16656 whole entry, looked up): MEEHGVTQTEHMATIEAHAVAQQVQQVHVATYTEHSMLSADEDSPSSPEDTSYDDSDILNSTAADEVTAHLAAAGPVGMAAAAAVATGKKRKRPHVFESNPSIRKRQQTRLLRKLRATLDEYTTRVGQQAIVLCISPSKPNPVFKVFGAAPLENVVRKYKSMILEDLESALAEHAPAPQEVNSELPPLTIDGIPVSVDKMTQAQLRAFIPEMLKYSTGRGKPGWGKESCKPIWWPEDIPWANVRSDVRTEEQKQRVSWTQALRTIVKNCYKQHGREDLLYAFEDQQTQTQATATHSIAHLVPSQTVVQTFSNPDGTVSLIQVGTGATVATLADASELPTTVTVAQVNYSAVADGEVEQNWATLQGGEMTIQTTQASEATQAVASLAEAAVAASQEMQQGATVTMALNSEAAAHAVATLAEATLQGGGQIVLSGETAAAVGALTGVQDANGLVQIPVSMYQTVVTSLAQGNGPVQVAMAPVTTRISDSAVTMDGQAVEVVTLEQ
Chain of Nuclear receptor subfamily 4 group A member 2 (Homo sapiens) (P43354 whole entry, looked up): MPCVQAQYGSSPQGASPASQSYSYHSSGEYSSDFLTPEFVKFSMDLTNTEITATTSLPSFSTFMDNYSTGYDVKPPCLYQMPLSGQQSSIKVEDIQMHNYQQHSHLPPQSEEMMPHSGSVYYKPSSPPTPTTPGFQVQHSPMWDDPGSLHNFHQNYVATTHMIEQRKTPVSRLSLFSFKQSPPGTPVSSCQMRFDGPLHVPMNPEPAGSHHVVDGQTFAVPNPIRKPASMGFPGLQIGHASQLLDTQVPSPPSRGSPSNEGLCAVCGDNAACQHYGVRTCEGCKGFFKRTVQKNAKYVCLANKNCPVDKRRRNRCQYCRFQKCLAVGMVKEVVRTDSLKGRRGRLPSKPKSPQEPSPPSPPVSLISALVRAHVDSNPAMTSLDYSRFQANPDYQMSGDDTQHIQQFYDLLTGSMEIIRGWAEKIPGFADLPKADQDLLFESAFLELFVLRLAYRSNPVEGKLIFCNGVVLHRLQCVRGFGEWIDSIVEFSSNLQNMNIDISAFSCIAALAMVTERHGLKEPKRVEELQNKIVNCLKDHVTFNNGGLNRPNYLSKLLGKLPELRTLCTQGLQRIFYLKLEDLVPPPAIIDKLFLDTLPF
Chain of Transcriptional activator Myb (Homo sapiens) (P10242 whole entry, looked up): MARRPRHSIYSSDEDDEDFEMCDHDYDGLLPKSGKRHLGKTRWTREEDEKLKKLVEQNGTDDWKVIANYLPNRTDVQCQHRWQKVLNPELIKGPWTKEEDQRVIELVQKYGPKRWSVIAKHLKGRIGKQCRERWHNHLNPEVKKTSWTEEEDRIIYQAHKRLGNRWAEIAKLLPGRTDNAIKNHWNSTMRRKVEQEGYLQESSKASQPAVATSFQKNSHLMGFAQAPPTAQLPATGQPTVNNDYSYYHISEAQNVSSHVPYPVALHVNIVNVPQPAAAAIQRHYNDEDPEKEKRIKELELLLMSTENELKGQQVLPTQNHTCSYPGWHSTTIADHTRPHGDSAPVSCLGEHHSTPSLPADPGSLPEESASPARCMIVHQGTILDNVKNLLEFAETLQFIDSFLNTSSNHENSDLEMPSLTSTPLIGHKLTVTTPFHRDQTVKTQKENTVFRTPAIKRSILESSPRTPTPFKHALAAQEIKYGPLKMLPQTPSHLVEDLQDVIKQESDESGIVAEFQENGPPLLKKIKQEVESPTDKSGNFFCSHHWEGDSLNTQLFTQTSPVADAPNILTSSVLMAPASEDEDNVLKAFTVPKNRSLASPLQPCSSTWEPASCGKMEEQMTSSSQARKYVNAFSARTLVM
Chain of X-box-binding protein 1 (Homo sapiens) (P17861 whole entry, looked up): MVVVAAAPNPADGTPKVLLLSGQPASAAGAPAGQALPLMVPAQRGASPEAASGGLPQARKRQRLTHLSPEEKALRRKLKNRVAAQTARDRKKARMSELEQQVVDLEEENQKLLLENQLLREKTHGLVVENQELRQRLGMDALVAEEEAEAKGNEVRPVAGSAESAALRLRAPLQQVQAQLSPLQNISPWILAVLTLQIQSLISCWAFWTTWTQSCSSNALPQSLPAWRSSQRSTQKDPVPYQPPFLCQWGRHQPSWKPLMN
Chain of Bile acid receptor (Homo sapiens) (Q96RI1 whole entry, looked up, the tested form may be a part): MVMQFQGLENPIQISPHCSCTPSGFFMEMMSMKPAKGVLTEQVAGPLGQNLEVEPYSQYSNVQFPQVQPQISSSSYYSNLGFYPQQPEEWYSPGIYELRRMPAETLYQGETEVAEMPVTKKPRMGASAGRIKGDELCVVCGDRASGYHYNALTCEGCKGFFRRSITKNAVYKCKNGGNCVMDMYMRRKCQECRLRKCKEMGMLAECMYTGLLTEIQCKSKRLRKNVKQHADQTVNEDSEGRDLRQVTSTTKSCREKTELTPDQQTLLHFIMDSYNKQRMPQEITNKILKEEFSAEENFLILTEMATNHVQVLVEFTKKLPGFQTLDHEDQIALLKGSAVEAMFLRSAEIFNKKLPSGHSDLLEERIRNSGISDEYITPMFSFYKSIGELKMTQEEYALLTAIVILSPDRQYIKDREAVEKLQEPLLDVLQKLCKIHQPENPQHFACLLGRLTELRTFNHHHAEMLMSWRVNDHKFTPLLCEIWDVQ
Chain of Oxysterols receptor LXR-alpha (Homo sapiens) (Q13133 whole entry, looked up, the tested form may be a part): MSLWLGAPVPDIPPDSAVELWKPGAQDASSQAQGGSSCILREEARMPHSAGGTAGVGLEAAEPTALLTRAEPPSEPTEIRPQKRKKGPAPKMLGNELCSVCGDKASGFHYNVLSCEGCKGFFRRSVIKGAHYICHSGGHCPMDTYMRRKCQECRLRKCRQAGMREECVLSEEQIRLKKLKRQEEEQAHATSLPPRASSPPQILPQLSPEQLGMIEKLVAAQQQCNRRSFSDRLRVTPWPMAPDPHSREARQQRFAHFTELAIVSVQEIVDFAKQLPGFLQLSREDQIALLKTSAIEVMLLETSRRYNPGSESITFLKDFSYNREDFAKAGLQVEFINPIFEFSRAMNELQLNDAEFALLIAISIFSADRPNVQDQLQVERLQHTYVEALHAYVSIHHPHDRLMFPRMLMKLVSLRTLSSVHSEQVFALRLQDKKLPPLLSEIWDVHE
Chain of Glucocorticoid receptor (Homo sapiens) (P04150 whole entry, looked up, the tested form may be a part): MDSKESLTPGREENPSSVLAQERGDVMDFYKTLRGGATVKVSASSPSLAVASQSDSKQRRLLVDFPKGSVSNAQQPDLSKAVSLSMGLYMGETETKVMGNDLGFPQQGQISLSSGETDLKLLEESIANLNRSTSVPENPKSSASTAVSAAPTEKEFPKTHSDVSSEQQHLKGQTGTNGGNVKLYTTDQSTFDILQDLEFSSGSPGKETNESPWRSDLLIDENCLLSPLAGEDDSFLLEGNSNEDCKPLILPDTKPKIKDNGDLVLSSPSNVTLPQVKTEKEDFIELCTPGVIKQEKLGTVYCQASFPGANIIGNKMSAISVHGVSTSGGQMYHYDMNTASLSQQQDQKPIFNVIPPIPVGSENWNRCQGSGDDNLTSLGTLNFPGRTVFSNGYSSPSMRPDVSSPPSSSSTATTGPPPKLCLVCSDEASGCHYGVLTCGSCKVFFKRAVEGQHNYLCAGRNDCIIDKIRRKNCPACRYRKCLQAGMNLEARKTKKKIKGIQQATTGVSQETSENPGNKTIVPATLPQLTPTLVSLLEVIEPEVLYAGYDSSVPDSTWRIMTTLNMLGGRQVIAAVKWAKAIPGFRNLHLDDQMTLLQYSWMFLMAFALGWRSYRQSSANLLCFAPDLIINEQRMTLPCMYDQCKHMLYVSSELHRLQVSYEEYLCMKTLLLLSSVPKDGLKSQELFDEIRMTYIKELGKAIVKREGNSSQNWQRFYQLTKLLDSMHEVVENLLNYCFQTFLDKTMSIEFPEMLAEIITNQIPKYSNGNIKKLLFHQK
Chain of Nuclear receptor subfamily 1 group I member 3 (Homo sapiens) (Q14994 whole entry, looked up, the tested form may be a part): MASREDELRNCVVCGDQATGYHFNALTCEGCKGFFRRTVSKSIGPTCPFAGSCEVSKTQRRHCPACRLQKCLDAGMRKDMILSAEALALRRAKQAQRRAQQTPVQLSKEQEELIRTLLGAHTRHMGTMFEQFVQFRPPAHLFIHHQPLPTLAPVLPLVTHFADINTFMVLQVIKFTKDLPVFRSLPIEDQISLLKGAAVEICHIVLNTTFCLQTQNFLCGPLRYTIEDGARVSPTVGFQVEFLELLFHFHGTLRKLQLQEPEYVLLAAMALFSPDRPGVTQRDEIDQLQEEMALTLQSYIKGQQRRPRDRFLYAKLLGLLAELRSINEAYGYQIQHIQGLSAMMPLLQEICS
Chain of Oxysterols receptor LXR-beta (Homo sapiens) (P55055 whole entry, looked up, the tested form may be a part): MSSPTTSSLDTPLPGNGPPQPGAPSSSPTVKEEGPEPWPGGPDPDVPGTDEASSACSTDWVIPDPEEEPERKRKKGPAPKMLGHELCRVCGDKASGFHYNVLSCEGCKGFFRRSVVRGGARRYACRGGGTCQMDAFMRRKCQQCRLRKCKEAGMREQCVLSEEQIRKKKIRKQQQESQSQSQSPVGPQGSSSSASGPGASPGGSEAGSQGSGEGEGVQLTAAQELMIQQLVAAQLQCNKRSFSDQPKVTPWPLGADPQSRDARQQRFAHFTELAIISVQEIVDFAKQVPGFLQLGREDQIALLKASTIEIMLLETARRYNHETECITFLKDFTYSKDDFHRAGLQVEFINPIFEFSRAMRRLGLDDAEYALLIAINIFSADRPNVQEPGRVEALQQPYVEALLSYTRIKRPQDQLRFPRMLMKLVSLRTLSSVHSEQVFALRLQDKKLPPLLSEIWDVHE
Chain of Hepatocyte nuclear factor 4-alpha (Homo sapiens) (P41235 whole entry, looked up, the tested form may be a part): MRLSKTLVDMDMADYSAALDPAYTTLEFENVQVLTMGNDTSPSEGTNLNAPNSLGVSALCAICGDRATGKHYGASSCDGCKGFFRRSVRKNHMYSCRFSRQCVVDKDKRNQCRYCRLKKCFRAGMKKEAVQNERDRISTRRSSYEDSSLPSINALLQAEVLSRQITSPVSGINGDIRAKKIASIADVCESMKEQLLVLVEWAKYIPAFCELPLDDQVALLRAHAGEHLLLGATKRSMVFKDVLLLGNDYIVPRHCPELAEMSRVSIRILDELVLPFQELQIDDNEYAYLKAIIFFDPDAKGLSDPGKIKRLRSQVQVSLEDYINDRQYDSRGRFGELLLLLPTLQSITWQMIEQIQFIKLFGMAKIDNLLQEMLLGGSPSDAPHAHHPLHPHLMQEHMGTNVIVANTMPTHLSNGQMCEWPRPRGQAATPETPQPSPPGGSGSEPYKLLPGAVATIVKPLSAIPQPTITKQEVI

Regarding `COS(=O)(=O)O`, the result in assay [1], in assay [2], in assay [3], in assay [4], in [5] and in [6] was inactive. In addition, the molecule was called inactive in assay [7], in assay [8], in assay [9], in assay [10] and in assay [11].
In the case of `C=C(C)C(=O)OCCOC1CC2CC1C1C=CCC21` (centres undefined), the molecule was called inactive in assay [1], in [2], in assay [12], in assay [3], in [4] and in assay [8]. In addition, the result in assay [9], in assay [13], in assay [14], in [10] and in assay [11] was inactive.
For the molecule `C=Cc1ccc(C)cc1`, the molecule was classed as inactive in assay [1], in assay [2], in [15], in assay [3], in assay [16] and in assay [4]. In addition, the call in assay [17], in assay [13], in assay [10] and in [11] was inactive.
For the molecule `C=CCN(CC=C)CC=C`, the molecule was called inactive in [1], in assay [2], in assay [3], in assay [4], in assay [17] and in assay [8]. Further, the call in [9], in assay [10] and in assay [11] was inactive.
In the case of `CCC(=O)OCCOc1ccccc1`, the molecule was called inactive in assay [1], in assay [2], in [3], in [4], in assay [6] and in assay [9]. The outcome in assay [13], in [14] and in assay [11] was inactive.
`Nc1c(S(=O)(=O)O)cc(Br)c2c1C(=O)c1ccccc1C2=O`: the molecule was classed as inactive in assay [1], in [18], in assay [3], in assay [6], in assay [9] and in assay [13]. The result in [14] and in assay [11] was inactive. Further, in [2], the AC50 is 72.4 µM (active).
As to `Cc1c(OCC(F)(F)F)ccnc1CS(=O)c1nc2ccccc2[nH]1` (centres undefined), the molecule was called inactive in assay [1], in assay [19], in assay [17], in assay [5], in [7] and in assay [9]. Moreover, the call in [13] and in assay [10] was inactive. Moreover, the AC50 in assay [14] was 36.7 µM (active); in assay [11] it was 128 µM (active).
For `COC(C)(C)CC(C)=O`, the call in [1], in [2], in assay [15], in assay [3], in assay [16] and in assay [4] was inactive. The outcome in assay [17], in [5], in assay [7], in assay [8], in assay [9] and in [13] was inactive. Further, the molecule was classed as inactive in assay [14], in [10] and in assay [11].
Consider `CCCCCCC(CO)CCCC` (centres undefined), for which the call in assay [1], in assay [2], in assay [15], in assay [3], in assay [17] and in [8] was inactive. Also, the molecule was classed as inactive in assay [13], in [14], in [10] and in [11].

The term AC50 denotes the midpoint of the concentration-response curve, whichever way the signal moves.
